# Results taken from PubChem BioAssay.
# Calls of active or inactive are those of the source.
# Tests used:
# [1] = tested on: PRMT1 (protein arginine N-methyltransferase 1); assay: small molecules binding arginine methyltransferase PRMT1 – biochemical, small-molecule microarray, 635 nm fluorescence, primary screen (AID 1088); conditions: higher = more signal;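 also: binding of Prmt1 protein to compounds spotted on small-molecule microarray slides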
# [2] = growth effects on S. cerevisiae YJM789 – YJM789 clinical isolate, OD600, 24 h, basal, primary screen (AID 1089); conditions: higher = more signal, called active from +8 up or from −8 down;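 also: growth of clinical yeast isolate S. cerevisiae YJM 789 seeded 1000 cells per well; test concentration not given here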
# [3] = S. pombe growth modifiers, basal conditions – strain 972, OD600, 24 h, no modulator, primary screen (AID 1090);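 also: basal condition with compound alone and no growth modifier present; test concentration not given here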; conditions: S. pombe 972 growth, higher = more signal, called active from +8 up or from −8 down
# [4] = budding yeast growth modifiers under rapamycin – strain BY4716, OD600, 96 h, primary screen (AID 1091); also: test concentration not given here; conditions: S. cerevisiae BY4716 + rapamycin, higher = more signal, called active from +8 up or from −8 down
# [5] = target: Torsin-1A-interacting protein 2 (Homo sapiens) (UniProt Q8NFQ8); assay: small molecules binding lysate-expressed LULL1 – cell lysate, human LULL1 lysate, 635/667 nm fluorescence, primary screen (AID 1092); conditions: small-molecule microarray, hLULL1 lysate binding, 635 nm fluorescence; higher = more signal;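 also: probe is lysate of COS7 cells overexpressing human LULL1; score merges per-feature 667 nm fluorescence with signal-to-noise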
# Torsin-1A-interacting protein 2 (Homo sapiens), sequence (Q8NFQ8 whole entry, looked up): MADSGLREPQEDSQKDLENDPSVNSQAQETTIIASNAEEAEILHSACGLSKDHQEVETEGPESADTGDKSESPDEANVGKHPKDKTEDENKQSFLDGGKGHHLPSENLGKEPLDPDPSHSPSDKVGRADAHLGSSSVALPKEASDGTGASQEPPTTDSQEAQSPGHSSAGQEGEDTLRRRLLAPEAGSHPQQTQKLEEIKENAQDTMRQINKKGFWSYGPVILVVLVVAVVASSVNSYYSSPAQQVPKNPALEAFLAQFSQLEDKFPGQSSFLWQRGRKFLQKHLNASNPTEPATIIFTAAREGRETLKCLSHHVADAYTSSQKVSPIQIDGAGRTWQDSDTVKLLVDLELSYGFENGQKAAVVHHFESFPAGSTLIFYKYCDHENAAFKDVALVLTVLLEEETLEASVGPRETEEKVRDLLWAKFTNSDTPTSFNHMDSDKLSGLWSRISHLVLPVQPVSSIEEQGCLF
# [6] = optical density change of DRC41 E. coli – strain DRC41, OD650, 24 h, E. coli filamentation project, primary screen (AID 1093);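 also: MC1000 strain lacking acrAB efflux and sulA so SOS filamentation is blocked; test concentration not given here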; conditions: E. coli DRC41 growth, higher = more signal, called active from +8 up or from −8 down
# [7] = probe aLefty2 binding to arrayed compounds – biochemical, biotinylated probe, 635/667 nm fluorescence, primary screen (AID 1094); conditions: small-molecule microarray, higher = more signal;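 also: score merges spot fluorescence near 667 nm with spot signal-to-noise ratio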
# [8] = tested on: Noggin (protein binding on small-molecule microarray); assay: small molecules binding Noggin protein – biochemical, 635/667 nm fluorescence, primary screen (AID 1095); conditions: 635 nm fluorescence, higher = more signal;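 also: score merges 667 nm feature fluorescence with signal to noise over triplicate slides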
# [9] = target: Neurogenic locus notch homolog protein 3 (Homo sapiens) (UniProt Q9UM47); assay: small molecules binding NOTCH3 protein – biochemical, 635/667 nm fluorescence, primary screen (AID 1096); conditions: small-molecule microarray, 635 nm fluorescence, higher = more signal
# Neurogenic locus notch homolog protein 3 (Homo sapiens), sequence (Q9UM47 whole entry, looked up): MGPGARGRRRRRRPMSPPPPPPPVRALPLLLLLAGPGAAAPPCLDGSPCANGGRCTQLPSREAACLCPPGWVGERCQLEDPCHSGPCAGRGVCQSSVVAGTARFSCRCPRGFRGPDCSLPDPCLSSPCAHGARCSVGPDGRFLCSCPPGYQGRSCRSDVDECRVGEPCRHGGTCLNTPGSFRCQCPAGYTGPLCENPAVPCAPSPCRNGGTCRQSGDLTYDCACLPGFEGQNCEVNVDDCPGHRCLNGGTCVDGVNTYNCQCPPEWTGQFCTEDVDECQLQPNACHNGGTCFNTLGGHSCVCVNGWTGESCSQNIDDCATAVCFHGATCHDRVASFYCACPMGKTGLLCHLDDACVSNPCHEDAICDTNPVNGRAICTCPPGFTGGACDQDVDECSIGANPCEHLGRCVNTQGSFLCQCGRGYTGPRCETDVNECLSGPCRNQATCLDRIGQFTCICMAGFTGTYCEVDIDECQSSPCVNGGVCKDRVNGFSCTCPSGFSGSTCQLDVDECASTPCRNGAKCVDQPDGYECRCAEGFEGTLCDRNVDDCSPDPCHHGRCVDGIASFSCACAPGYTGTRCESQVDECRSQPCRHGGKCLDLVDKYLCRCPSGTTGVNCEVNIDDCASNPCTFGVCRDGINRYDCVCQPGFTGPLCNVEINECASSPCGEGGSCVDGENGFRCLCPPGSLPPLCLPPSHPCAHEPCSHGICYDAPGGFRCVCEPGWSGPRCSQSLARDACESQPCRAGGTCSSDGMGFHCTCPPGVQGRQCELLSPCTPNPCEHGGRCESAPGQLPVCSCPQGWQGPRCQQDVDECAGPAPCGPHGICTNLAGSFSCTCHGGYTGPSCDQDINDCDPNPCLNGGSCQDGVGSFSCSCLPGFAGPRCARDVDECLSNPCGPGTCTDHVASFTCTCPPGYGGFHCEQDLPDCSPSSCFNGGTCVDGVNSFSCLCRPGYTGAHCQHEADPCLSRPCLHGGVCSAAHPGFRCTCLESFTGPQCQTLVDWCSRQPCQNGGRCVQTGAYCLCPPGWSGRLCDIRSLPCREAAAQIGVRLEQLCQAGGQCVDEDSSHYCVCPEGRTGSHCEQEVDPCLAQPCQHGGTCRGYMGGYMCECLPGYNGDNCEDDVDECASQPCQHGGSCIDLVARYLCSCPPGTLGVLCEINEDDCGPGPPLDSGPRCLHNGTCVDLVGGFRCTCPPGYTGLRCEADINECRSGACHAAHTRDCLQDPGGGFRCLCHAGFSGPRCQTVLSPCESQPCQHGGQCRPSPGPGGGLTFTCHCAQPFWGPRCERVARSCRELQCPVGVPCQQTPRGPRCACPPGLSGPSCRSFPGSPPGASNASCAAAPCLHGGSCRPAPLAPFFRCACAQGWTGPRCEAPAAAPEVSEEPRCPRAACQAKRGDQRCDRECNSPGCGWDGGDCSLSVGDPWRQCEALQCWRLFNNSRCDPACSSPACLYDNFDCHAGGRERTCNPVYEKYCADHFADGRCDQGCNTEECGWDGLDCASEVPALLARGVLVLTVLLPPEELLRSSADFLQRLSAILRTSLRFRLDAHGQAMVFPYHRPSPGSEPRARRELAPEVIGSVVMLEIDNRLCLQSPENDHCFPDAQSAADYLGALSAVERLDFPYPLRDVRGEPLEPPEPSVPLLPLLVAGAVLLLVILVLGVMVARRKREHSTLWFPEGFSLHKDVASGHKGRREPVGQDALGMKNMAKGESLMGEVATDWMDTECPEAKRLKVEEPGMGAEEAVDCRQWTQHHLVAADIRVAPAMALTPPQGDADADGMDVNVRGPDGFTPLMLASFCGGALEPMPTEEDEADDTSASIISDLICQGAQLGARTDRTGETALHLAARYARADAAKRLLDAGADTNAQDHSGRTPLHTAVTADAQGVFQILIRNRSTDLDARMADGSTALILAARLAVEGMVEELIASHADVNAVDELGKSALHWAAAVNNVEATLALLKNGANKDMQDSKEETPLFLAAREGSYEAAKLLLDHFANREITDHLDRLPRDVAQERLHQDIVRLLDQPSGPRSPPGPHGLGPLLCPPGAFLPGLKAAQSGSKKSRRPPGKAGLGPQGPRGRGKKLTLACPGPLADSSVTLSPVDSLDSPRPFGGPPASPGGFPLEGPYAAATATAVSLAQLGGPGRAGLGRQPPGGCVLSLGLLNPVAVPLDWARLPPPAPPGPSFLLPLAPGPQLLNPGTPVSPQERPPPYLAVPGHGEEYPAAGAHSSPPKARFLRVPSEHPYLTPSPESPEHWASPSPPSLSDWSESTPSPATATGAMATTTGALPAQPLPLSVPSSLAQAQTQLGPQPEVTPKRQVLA
# [10] = probe aEGFR binding to arrayed compounds – biochemical, biotinylated probe, 635/667 nm fluorescence, primary screen (AID 1097); conditions: small-molecule microarray, higher = more signal;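 also: probe is a biotinylated anti-EGFR antibody binding compounds printed on slides; score combines fluorescence near 667 nm and signal to noise of each spot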
# [11] = tested on: Plasmodium falciparum Sir2 (PF13_0152, Sir2A); assay: Plasmodium falciparum Sir2A binding compounds – biochemical, small-molecule microarray, 635 nm fluorescence, primary screen (AID 1098); conditions: fluorescence 635 nm, higher = more signal;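 also: score merges spot fluorescence intensity with its signal-to-noise ratio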
# [12] = probe aDKK1 binding to arrayed compounds – biochemical, biotinylated probe, 635/667 nm fluorescence, primary screen (AID 1099); conditions: small-molecule microarray, higher = more signal;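 also: score merges 667nm spot fluorescence with signal to noise across triplicate slides; reference of the scale not given here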
# [13] = probe aCHRDL2 binding to arrayed compounds – biochemical, biotinylated probe, 635/667 nm fluorescence, primary screen (AID 1100); conditions: small-molecule microarray, higher = more signal
# [14] = change in splice reporter luminescence, either direction, cell-based, HEK293, spliceosome inhibition project, primary screen (AID 1101); conditions: HEK293 splicing luciferase reporter, 24 h, higher = more signal, called active from +8 up or from −8 down;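 also: HEK293 cells carrying a splicing-competent luciferase reporter gene; test concentration not given here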
# [15] = target: Fibroblast growth factor 10 (Homo sapiens) (UniProt O15520); assay: compounds binding fibroblast growth factor 10 – biochemical, small-molecule microarray, 635 nm fluorescence, primary screen (AID 1102); conditions: FGF10 binding, fluorescence 635 nm, higher = more signal
# Fibroblast growth factor 10 (Homo sapiens), sequence (O15520 whole entry, looked up): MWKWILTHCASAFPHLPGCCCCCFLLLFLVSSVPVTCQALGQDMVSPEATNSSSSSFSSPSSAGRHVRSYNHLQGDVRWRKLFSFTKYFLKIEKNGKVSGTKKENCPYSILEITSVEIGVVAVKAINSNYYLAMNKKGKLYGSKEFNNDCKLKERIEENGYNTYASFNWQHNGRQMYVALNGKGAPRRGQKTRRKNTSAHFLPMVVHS
# [16] = tested on: glycogen synthase kinase-3 (GSK3A per assay name; protocol says GSK3B); assay: compounds binding glycogen synthase kinase-3 – biochemical, small-molecule microarray, 635 nm fluorescence, GSK3A, primary screen (AID 1103); conditions: fluorescence 635 nm, higher = more signal; also: the record names both GSK3A and GSK3B
# [17] = target: Epidermal growth factor receptor (Homo sapiens) (UniProt P00533); assay: compounds binding epidermal growth factor receptor – biochemical, small-molecule microarray, 635 nm fluorescence, primary screen (AID 1104); conditions: EGFR binding, higher = more signal;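 also: score merges 667 nm emission intensity with spot signal to noise over triplicate slides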
# Epidermal growth factor receptor (Homo sapiens), sequence (P00533 whole entry, looked up): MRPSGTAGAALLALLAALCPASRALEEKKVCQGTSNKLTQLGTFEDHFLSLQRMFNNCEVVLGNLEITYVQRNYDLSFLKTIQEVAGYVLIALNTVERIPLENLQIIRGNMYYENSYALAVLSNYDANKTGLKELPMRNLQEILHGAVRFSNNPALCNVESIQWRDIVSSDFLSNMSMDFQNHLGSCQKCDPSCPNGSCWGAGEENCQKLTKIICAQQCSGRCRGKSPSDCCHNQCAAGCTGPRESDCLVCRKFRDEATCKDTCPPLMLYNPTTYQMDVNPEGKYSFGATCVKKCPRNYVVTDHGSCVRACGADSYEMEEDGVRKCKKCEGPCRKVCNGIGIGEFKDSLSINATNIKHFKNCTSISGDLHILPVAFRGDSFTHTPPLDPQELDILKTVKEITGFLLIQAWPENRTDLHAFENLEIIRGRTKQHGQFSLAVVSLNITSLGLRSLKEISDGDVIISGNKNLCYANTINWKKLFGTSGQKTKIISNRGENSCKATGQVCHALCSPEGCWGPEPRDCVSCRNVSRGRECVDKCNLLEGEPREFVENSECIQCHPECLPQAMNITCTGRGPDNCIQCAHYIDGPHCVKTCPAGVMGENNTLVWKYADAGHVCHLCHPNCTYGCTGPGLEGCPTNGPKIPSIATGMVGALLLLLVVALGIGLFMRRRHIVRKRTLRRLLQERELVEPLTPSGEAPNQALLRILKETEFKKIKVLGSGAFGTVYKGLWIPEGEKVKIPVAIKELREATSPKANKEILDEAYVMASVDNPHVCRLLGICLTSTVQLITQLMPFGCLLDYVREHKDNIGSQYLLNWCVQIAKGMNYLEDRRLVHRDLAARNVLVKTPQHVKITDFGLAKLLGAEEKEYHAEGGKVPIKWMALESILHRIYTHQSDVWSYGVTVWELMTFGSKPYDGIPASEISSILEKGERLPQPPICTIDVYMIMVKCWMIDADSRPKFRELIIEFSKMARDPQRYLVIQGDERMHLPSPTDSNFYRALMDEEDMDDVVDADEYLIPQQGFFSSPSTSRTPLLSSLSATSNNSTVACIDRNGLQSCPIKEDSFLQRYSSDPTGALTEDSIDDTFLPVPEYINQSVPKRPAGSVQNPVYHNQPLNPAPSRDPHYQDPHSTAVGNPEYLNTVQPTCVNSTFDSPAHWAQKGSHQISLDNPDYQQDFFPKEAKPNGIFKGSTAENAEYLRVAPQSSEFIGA
# [18] = target: Follistatin-related protein 3 (Homo sapiens) (UniProt O95633); assay: compounds binding follistatin-related protein 3 – biochemical, small-molecule microarray, 635 nm fluorescence, primary screen (AID 1105); conditions: FSTL3 binding, higher = more signal;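 also: score merges emission near 667 nm and signal to noise per printed spot across three slides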
# Follistatin-related protein 3 (Homo sapiens), sequence (O95633 whole entry, looked up): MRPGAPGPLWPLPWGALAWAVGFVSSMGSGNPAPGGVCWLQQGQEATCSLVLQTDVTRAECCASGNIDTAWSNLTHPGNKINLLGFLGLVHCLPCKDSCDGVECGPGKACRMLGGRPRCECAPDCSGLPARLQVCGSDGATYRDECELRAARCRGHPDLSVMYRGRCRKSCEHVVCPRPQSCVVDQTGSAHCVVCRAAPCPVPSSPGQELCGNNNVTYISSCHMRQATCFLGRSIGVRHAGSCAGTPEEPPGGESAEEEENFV
# [19] = target: Dickkopf-related protein 1 (Homo sapiens) (UniProt O94907); assay: small molecules binding DKK1 protein – biochemical, small-molecule microarray, 635 nm fluorescence scan, primary screen (AID 1106); conditions: higher = more signal;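 also: score merges emission near 667 nm with signal to noise over three replicate slides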
# Dickkopf-related protein 1 (Homo sapiens), sequence (O94907 whole entry, looked up): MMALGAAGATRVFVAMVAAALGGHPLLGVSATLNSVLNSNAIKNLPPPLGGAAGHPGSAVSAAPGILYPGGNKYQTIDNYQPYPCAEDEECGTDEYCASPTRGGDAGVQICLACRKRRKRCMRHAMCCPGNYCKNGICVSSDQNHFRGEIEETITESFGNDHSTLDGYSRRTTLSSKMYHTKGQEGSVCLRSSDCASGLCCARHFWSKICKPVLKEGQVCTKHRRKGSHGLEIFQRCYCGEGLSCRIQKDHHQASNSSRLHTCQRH
# [20] = tested on: Inhibin beta A chain (activin A); assay: small molecules binding activin A – biochemical, small-molecule microarray, 635 nm fluorescence scan, primary screen (AID 1107); conditions: INHBA, higher = more signal;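 also: mouse activin A protein probed at 4.33 µg/mL on printed slides; score merges bound-protein fluorescence near 667 nm with spot signal-to-noise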
Structure (SMILES),composite z-score [1],z-score [2],z-score [3],z-score [4],composite z-score [5],z-score [6],composite z-score [7],composite z-score [8],composite z-score [9],composite z-score [10],composite z-score [11],composite z-score [12],composite z-score [13],z-score [14],composite z-score [15],composite z-score [16],composite z-score [17],composite z-score [18],composite z-score [19],composite z-score [20]
CC(=O)NCCCC[C@@H]1NC(=O)[C@@H]2C[C@H](C(=O)NCCCCCN)[C@H](c3cccc(OCCO)c3)N2C1=O,0.872,-3.85 (inactive),-0.31 (inactive),-0.858 (inactive),1.66,1.36 (inactive),0.534,1.42,1.09,0.101,1.05,0.681,0.0358,-1.29 (inactive),1.24,0.533,0.504,1.33,0.823,0.488
COc1cc2c(cc1O)C(C1CC1)N(C)CC2 (stereo not given),0.153,0.814 (inactive),0.74 (inactive),-0.531 (inactive),0.0629,-0.965 (inactive),0.0112,0.0427,-0.944,-0.171,0.353,0.211,0.583,-0.451 (inactive),-0.382,-1.3,-1.17,-0.57,-0.896,0.942
COc1ccc([Si](C)(C)[C@@H]2[C@@H](CC(=O)N(CCO)Cc3ccccc3)O[C@]3(C(=O)N(Cc4cccc(N5CCCCC5=O)c4)c4ccccc43)[C@H]2C)cc1,1.42,1.42 (inactive),-0.0344 (inactive),3.5 (inactive),2.38,1.02 (inactive),0.232,1.45,0.948,-0.151,1.16,-0.0247,0.505,-0.166 (inactive),0.883,0.1,0.242,0.84,0.419,0.493
CC(C)[Si]1(C(C)C)OCc2cc(C3CC3)nc(-c3ccc(Oc4ccccc4)cc3)c21,-0.834,1.95 (inactive),1.12 (inactive),2.1 (inactive),-0.229,-0.26 (inactive),-0.13,-0.27,-0.488,-0.062,-0.777,0.15,0.056,-0.654 (inactive),-0.382,-0.964,-0.233,-0.816,-0.604,0.228
COC(=O)[C@@]1(Cc2ccc(F)cc2)[C@H]2c3cc(C(=O)N(C)C)n(Cc4ccc(OC(F)(F)F)cc4)c3C[C@H]2CN1C(=O)c1ccccc1,-1.21,0.784 (inactive),1.13 (inactive),1 (inactive),0.841,-0.623 (inactive),-0.0623,0.149,-0.0482,0.114,0.19,-0.0448,0.183,1.32 (inactive),0.251,0.22,0.18,0.298,0.0583,0.401
